Structures can show the parent of a compound that is named as a salt.
Tested on: Clostridium sporogenes DSM 1664
Assay: growth (OD595) fold change vs plate DMSO controls (fold change (ratio)); higher = more growth
Settings: incubation time: 27 h, anaerobic, 37 °C
Procedure, shortened: (§1)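 Each value is the mean of 2 biological replicates, and fold changes above 1.5 were set to NA. The underlying readings were taken at 595 nm from shaken anaerobic mGAM cultures in 96-well plates after 27 h at 37 °C. They were blank-subtracted, corrected for compound background using 20 µM compound solutions in water, and converted to OD with a calibration factor of 5. Growth is the fold change relative to the median of the plate DMSO controls.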

| SMILES | growth |
| --- | --- |
| CC(C)(C)C(=O)C(Oc1ccc(Cl)cc1)n1ccnc1 (configuration not stated) [Climbazole] (20 µM) | 1.22 |
| CC1(C)O[C@@H]2[C@@H](CO[C@@]3(COS(N)(=O)=O)OC(C)(C)O[C@@H]23)O1 [Topiramate] (20 µM) | 0.915 |
| CN1CCC(OC(c2ccccc2)c2ccccc2)CC1 [Diphenylpyraline hydrochloride] (20 µM) | 0.998 |
| O=c1[nH]c(=O)n([C@H]2C[C@H](O)[C@@H](CO)O2)cc1/C=C/Br [Brivudine] (20 µM) | 1.08 |
| COC(=O)C1=C(C)NC(C)=C(C(=O)OCC(C)C)C1c1ccccc1[N+](=O)[O-] (configuration not stated) [Nisoldipine] (20 µM) | 0.851 |
| CCOC(=O)C(C)(C)Oc1ccc(Cl)cc1 [Clofibrate] (20 µM) | 1.24 |
| CC(C)[C@H]1CC[C@H](C(=O)N[C@H](Cc2ccccc2)C(=O)O)CC1 [Nateglinide] (20 µM) | 1.11 |
| O=C1OC(c2ccc(O)cc2)(c2ccc(O)cc2)c2ccccc21 [Phenolphthalein] (20 µM) | 1.03 |
| COc1cc2c(cc1OC)C(=O)C(CC1CCN(Cc3ccccc3)CC1)C2 (configuration not stated) [Donepezil hydrochloride] (20 µM) | 1.2 |
| CC1=C(CC(=O)O)c2cc(F)ccc2/C1=C\c1ccc([S+](C)[O-])cc1 (configuration not stated) [Sulindac] (20 µM) | 1.15 |
| Cc1cn([C@H]2C=C[C@@H](CO)O2)c(=O)[nH]c1=O [Stavudine] (20 µM) | 0.967 |
| C[C@]12CCC(=O)C=C1CC[C@@H]1[C@@H]2C(=O)C[C@@]2(C)[C@H]1CC[C@]2(O)C(=O)CO [Cortisone] (20 µM) | 1.15 |
| C/C(O)=C(\C#N)C(=O)Nc1ccc(C(F)(F)F)cc1 [Teriflunomide] (20 µM) | 0.938 |
| C[N+](C)(C)CCCCCC[N+](C)(C)C [Hexamethonium dibromide dihydrate] (20 µM) | 0.959 |
| COC(=O)CCc1ccc(OCC(O)CNC(C)C)cc1 (configuration not stated) [Esmolol hydrochloride] (20 µM) | 0.978 |
| O=C(O)Cc1ccccc1Oc1ccc(Cl)cc1Cl [Fenclofenac] (20 µM) | 0.896 |

Tested on: Escherichia coli IAI1
Assay: as above
Settings: incubation time: 27 h, anaerobic, 37 °C
Procedure, shortened: as §1

| SMILES | growth |
| --- | --- |
| CCc1nc(N)nc(N)c1-c1ccc(Cl)cc1 [Pyrimethamine] (20 µM) | 0.96 |
| CC(=O)Oc1cccc2c1C(=O)c1c(OC(C)=O)cc(C(=O)O)cc1C2=O [Diacerein] (20 µM) | 0.994 |
| CC(C)(CO)[C@@H](O)C(=O)NCCCO [(D)-Panthenol] (20 µM) | 0.982 |
| CCc1cc(Cl)c(OC)c(C(=O)NC[C@@H]2CCCN2CC)c1O [(S,-) Eticlopride hydrochloride] (20 µM) | 0.985 |
| O=C1c2cccc(O)c2C(=O)c2c(O)cccc21 [Danthron] (20 µM) | 1.21 |
| CN(C)CCC(c1ccc(Br)cc1)c1ccccn1 (configuration not stated) [Brompheniramine maleate] (20 µM) | 1.17 |
| NC[C@H]1O[C@H](O[C@H]2[C@H](O[C@@H]3O[C@H](CO)[C@@H](O)[C@H]3O)[C@@H](O)[C@H](N)C[C@@H]2N)[C@H](N)[C@@H](O)[C@@H]1O [Ribostamycin sulfate salt] (20 µM) | 1.04 |
| NS(=O)(=O)c1cc2c(cc1Cl)N=CNS2(=O)=O [Chlorothiazide] (20 µM) | 1.06 |
| CCc1oc2ccccc2c1C(=O)c1cc(Br)c(O)c(Br)c1 [Benzbromarone] (20 µM) | 0.959 |
| O=C1NCN(c2ccccc2)C12CCN(CCCC(c1ccc(F)cc1)c1ccc(F)cc1)CC2 [Fluspirilene] (20 µM) | 0.951 |
| C[C@H](CCC(=O)O)[C@H]1CC[C@H]2[C@@H]3C(=O)C[C@@H]4CC(=O)CC[C@]4(C)[C@H]3CC(=O)[C@]12C [Dehydrocholic acid] (20 µM) | 0.968 |
| CCn1cc(C(=O)O)c(=O)c2ccc(C)nc21 [Nalidixic acid sodium salt] (20 µM) | 0.265 |
| COc1cc(C(=O)NS(=O)(=O)c2ccccc2C)ccc1Cc1cn(C)c2ccc(NC(=O)OC3CCCC3)cc12 [Zafirlukast] (20 µM) | 0.946 |
| NCCc1ccc(O)c(O)c1 [Dopamine hydrochloride] (20 µM) | 1.06 |
| Cc1c(-c2ccccc2)oc2c(C(=O)OCCN3CCCCC3)cccc2c1=O [Flavoxate hydrochloride] (20 µM) | 1.01 |
| Oc1c(I)cc(Cl)c2cccnc12 [Clioquinol] (20 µM) | 0.817 |
